Compounds with a hit are over-represented: about 1.8% of the library has one in this group of screens.
PolyA inh: inhibitors of polyadenylation in S. cerevisiae | activity score, % at 12 µM | S. cerevisiae SKY197-pL101 polyadenylation reporter, beta-gal luminescence; efflux-impaired pdr1/pdr3 knockout yeast; score 100 = 6 SD above DMSO | 300,000 tested, 0.02% active;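 active = lowest replicate activity score at least 50, where 100 means six control SD above control mean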;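 also: yeast exposed to compound for 9 h at 30 °C; higher score means more reporter readthrough which indicates perturbed polyadenylation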
NLRP3 yeast inh: inhibitors of NALP3 inflammasome in yeast | Yeast reconstituted NLRP3/ASC/caspase-1, beta-gal luminescence, 24 h | inhibition, % at 10 µM | 330,000 tested, 0.39% active | AID 2825;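 active = inhibition of 50% or more; inactive = inhibition below 50%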
SUMO Mot1 rescue: SUMOylation pathway inhibition by Mot1-301 growth rescue; growth rescue, % at 18.8 µM; S. cerevisiae Mot1-301 growth rescue, ATP luminescence, 38.5C; percent above DMSO median, 100 means doubled; 320,000 tested, 1% active;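 active = every valid replicate shows activation above 250% relative to neutral control wells; inactive = the rest, any valid replicate at or below 250%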
NALP1 inh: inhibitors of NALP1 inflammasome in yeast; S. cerevisiae NALP1/ASC/caspase-1 growth, X-gal OD620, 72 h; inhibition, % at 10 µM; 280,000 tested, 0.61% active; AID 2071; in the data active = inhibition mostly above about 24%, no sharp cut-off; inactive = mostly below about 32%
Large screens that a line does not name were inactive; ! = not confirmed by another sample.

COc1ccccc1CC(=O)Nc1ccccc1C(=O)O	none
O=C(NC1CC1)C1CCN(C2CCN(Cc3ccccc3C(F)(F)F)CC2)CC1	SUMO Mot1 rescue 312.6
COc1ccc2[nH]c3c(NCCN4CCCCC4)ncnc3c2c1	none
O=C(N/C(=C\c1cccs1)C(=O)N1CCCCCC1)c1ccccc1	SUMO Mot1 rescue 312
COCCn1c(N)c(C(=O)OCc2ccccc2)c2nc3ccccc3nc21	none
CN(C)S(=O)(=O)c1ccc(N2CCCC2)c(C(=O)Nc2ccc(N3CCOCC3)cc2)c1	none
CCc1nnc(NC(=O)CCC(=O)Nc2ccccc2)s1	none
Cc1nnc(C)c2c(C)n(C(c3ccccc3)c3ccccc3)c(C)c12	none
CCCCn1c(SCC(=O)Nc2sc3c(c2C(N)=O)CCC3)nnc1-c1ccccc1	none (no result: NALP1 inh)
O=[N+]([O-])c1nn(-c2ccc3c(c2)OCCO3)n(O)c1=NCc1ccc(F)cc1Cl	none
CN(C)c1ccc(CN(C(=O)c2ccc(Cl)c([N+](=O)[O-])c2)C2CCS(=O)(=O)C2)cc1 (stereo unspecified)	SUMO Mot1 rescue 341 (no result: NALP1 inh)
Cc1c(NC(=O)c2cc(-c3ccccc3)on2)c(=O)n(-c2ccccc2)n1C	none
Cc1cc(NC(=O)CSc2nnc(COc3cccc(C)c3C)n2C)no1	none
Cc1ccc([C@@H]2CC=C(C(=O)O)[C@H](c3cccc(F)c3)N2S(=O)(=O)c2ccccc2C)cc1	SUMO Mot1 rescue 279.6 (no result: PolyA inh, NALP1 inh)
CCCCCCc1c(O)nc(SCC(=O)O)[nH]c1=O	NALP1 inh 33 (no result: NLRP3 yeast inh)
CC1(C)CC(NC(=O)c2ccc(Cl)c(Cl)c2)CC(C)(C)N1	none
O=C(Nc1cccc(F)c1)N1CC=C(c2ccc(Cl)cc2)CC1	NALP1 inh 39.0
Cc1cc2nc(-c3ccc(NC(=O)C(C)C)cc3)oc2cc1C	none
CSCC[C@H](NC(=O)[C@H](Cc1ccccc1)n1c(=O)[nH]c2ccccc2c1=O)C(=O)N1CCC[C@@H]1C(=O)O	SUMO Mot1 rescue 735
CCOC(=O)/C=C/c1nc(C(=O)OCC)c(C)c(=O)[nH]1	none
CCCCCOc1ccc(CSCCNC(=S)Nc2ccccc2)cc1	none
CC(C)[C@H](N)C(=O)NC[C@H](CC(=O)NC[C@H]1CC[C@H](C(=O)O)CC1)c1ccc(Cl)cc1	none
Oc1ccc(N=Nc2n[nH]c(-c3ccccc3)n2)cc1	none
Cc1ccc(NC(=O)c2cccc(N3C(=O)C4C5CCC(C5)C4C3=O)c2)c(C)c1 (stereo unspecified)	SUMO Mot1 rescue active
O=C(O)c1ccccc1C(=O)NNc1ccc(F)cc1	SUMO Mot1 rescue 266.5
Cc1cccc(/N=C/c2c(O)c3ccccc3oc2=O)n1	NALP1 inh 27.1
COc1ccc(CCn2c(SCCN3CCCCC3)nc3ccccc3c2=O)cc1OC	NALP1 inh 34
Clc1cc2cccnc2c2ncccc12	none (no result: PolyA inh, NALP1 inh)
O=C(Cc1ccc(Cl)cc1)NNC1CC(=O)N(c2ccc3ccccc3c2)C1=O (stereo unspecified)	SUMO Mot1 rescue 289.0 (no result: NALP1 inh)
COc1cc(CN(CC2CCCO2)C(=O)c2cccs2)cc(OC)c1OC (stereo unspecified)	none (no result: SUMO Mot1 rescue)
CC(=O)NC(CCS(C)(=O)=O)C(=O)Nc1ccccc1C (stereo unspecified)	none
CCN(Cc1cnn(C)c1)C(=O)c1cc(COc2ccc3c(c2)CCCC3)on1	none
Cc1ccc([C@@H]2CC=C(C(=O)O)[C@H](c3ccc(Cl)cc3)N2S(=O)(=O)c2ccccc2C)cc1	SUMO Mot1 rescue 255.0 (no result: PolyA inh, NALP1 inh)
Cc1ccc(CN2CCC(c3cc(-c4ccc(Cl)cc4)n[nH]3)CC2)cc1	NALP1 inh 35.2
COc1ccc(/C=C(/NC(=O)c2ccc(OC)c(OC)c2)C(=O)NCCc2c[nH]c3ccccc23)cc1	none
CCCCN(C)C(=S)Nc1ccc(Oc2ccccc2)cc1	none
O=C(NCCc1ccccc1)c1cccc([N+](=O)[O-])c1	SUMO Mot1 rescue 514.0
COc1ccc2c(c1OC)CN1CCc3cc4c(cc3[C@@H]1[C@@H]2O)OCO4	none
Oc1ccccc1N=Cc1sc2ccccc2c1Cl	NALP1 inh 53.7 (no result: SUMO Mot1 rescue)
CC(/C=C1\SC(=S)N(C(C(=O)O)c2ccccc2)C1=O)=C\c1ccccc1 (stereo unspecified)	none
COC(=O)c1ccc(OC)c(CSc2nnc(COc3ccc(Cl)cc3)o2)c1	none
C(=N\Nc1nc(-c2cccnc2)nc2ccccc12)/c1ccccc1	none
CC(C)[C@H](NC(=O)c1ccccc1)C(=O)OCc1nc2scc(-c3ccccc3)c2c(=O)[nH]1	none
O=C(Cn1cnc2ccccc2c1=O)N1CCc2ccccc2C1	SUMO Mot1 rescue 498
CC(=O)Nc1nc(CC(C)C)cc2c1c(=O)oc1ccccc12	NALP1 inh 28.0
Cc1cc(N2C(=O)C=CC2=O)c([N+](=O)[O-])cc1C	NALP1 inh 64.1 (no result: PolyA inh)
Cc1cc([N+](=O)[O-])cnc1NC(C)c1ccccc1 (stereo unspecified)	SUMO Mot1 rescue 330
Cc1cccc(N(C)C(=O)c2cc(S(=O)(=O)N3CCCC3)cn2C)c1	none
C=CCNC(=S)Nc1cccc2ccccc12	none
CCCCNC(=O)c1cc(-c2ccc(OC)c(OC)c2)on1	NALP1 inh 42.9
CC(C)(C)OC(=O)NCC1CCC(C(=O)NC[C@H](CC(=O)O)c2ccc(Cl)cc2)CC1 (stereo partly specified)	SUMO Mot1 rescue 336
Cc1cc(C)cc(NC(=O)c2cnn(-c3ccccc3)c2C2CCNCC2)c1	NALP1 inh 23.0
Cc1ccc2c(c1)C(=O)CC(O)(C(F)F)O2 (stereo unspecified)	none
CCCN(CC1CC1)C(=S)Nc1ccc(Oc2ccccc2)cc1	NALP1 inh 61.2
CCCCNc1nc(CC)c2c(c1C#N)CCCC2	NALP1 inh 40.9
O=[N+]([O-])c1ccc(OCCOc2ccccc2/C=N/n2cnnc2)cc1	NALP1 inh 33.8
Cc1cc(Cl)c2oc(C(=O)NCCC3CCCCO3)c(C)c2c1 (stereo unspecified)	PolyA inh inconclusive
Cc1cc(C)c2c(=O)cc(C(F)F)oc2c1	none
Cc1cc(C)cc(OCC(O)CN2CCN(Cc3ccc4c(c3)OCO4)CC2)c1 (stereo unspecified)	SUMO Mot1 rescue 310.0
O=C(Cn1c(=O)c2sccc2n(Cc2cccc([N+](=O)[O-])c2)c1=O)NCCc1ccccc1	SUMO Mot1 rescue 883.7
COCCCNS(=O)(=O)c1ccc(SC)cc1	none
COc1ccc(C(=O)N[C@H]2CCCCNC2=O)cc1OC1CCN(C(C)C)CC1	none
COc1cc(N=c2c([N+](=O)[O-])nn(-c3ccc4c(c3)OCCO4)n2O)cc(OC)c1	SUMO Mot1 rescue 274
COc1cc(C(C[N+](=O)[O-])c2c(C)[nH]c3ccccc23)ccc1O (stereo unspecified)	none
Cc1ccc2c(=O)cc(C(F)F)oc2c1	NALP1 inh 40.7
Cc1ccc(S(=O)(=O)Nc2ccc(-c3nc4ccc(C)cc4s3)cc2)cc1	none
CCc1nn(-c2ccccc2)c(N)c1C#N	SUMO Mot1 rescue 290
CN(C)S(=O)(=O)c1ccc(N2CCCC2)c(C(=O)Nc2ccc(C(N)=O)cc2)c1	SUMO Mot1 rescue 261 (no result: NALP1 inh)
S=C1NC2(CCCCCC2)N=C1c1ccccc1	none
CC(=O)CSc1nc(-c2cccs2)c(C#N)c(=O)[nH]1	NALP1 inh 36 (no result: SUMO Mot1 rescue)
C/[N+]([O-])=C\CC(=O)c1ccc(-c2ccccc2)cc1	NALP1 inh 29

Assay outcomes from PubChem BioAssay.
